Assay in all cases: NCI-60 one-dose screen, 48 h (100 = growth as untreated, 0 = no growth, -100 = all killed)
What all share (conditions): 10 µM unless noted

Test [1] relates to RPMI-8226 leukemia.
Test [2] deals with OVCAR-8 ovarian.
The test system of test [3] is OVCAR-5 ovarian.
Test [4] relates to OVCAR-4 ovarian.
Test [5] deals with SK-OV-3 ovarian.
Test [6] relates to IGROV1 ovarian.
Test [7] deals with OVCAR-3 ovarian.
Test [8] has as its system NCI/ADR-RES ovarian.
Test [9] has as its system BT-549 breast.
The test system of test [10] is MDA-MB-435 melanoma.
The subject of test [11] is SW-620 colon.
Test [12] has as its system MCF7 breast.
The test system of test [13] is HCT-116 colon.
The subject of test [14] is HCC-2998 colon.
The subject of test [15] is KM12 colon.
Test [16] deals with HS 578T breast.
Test [17] deals with T-47D breast.

The panel holds about 83,000 compounds, 20% with a hit somewhere; the sample as a whole holds those more often.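 Negative percent growth values reflect cell death: -40 means 40% of the cells present at the start died, and -100 means all died.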 Values without a mark were called inactive. Calls of active or inactive are those of the source. The calls were made as follows: active = growth percent below 10; inactive = the rest.

Turning to `O=C(c1ccc(OCCN2CCCCC2)cc1)c1c(-c2ccc(O)cc2)sc2cc(O)ccc12`, the growth in test [1] is 82.9%; in [2], 86.8%; in [3] it was 124%; in test [4] it was 72.8%; in test [5], 100%; in [6], 76.1%. Further, the growth was 91.8% in [7]; 91.5% in test [8]; 66.4% in test [9]; 90.5% in test [10]; 98.2% in [11]; 31.9% in test [12]. The growth in test [13] is 76.2%; in test [14] it was 103%; in test [15], 103%.
As for `CC1=CCC2C1CC=C(C)C(CC[C@H]1[C@@](C)(O)CCC3OC(C)(C)[C@H](OC(=O)c4ccccc4)CC[C@@]31C)C2(C)C` (some centres not stated), the growth in [2] is 87.4%; in test [3], 100%; in test [4], 71.5%; in test [5], 93.8%; in test [6], 102%; in test [7], 72.8%. For the same molecule, the growth in [16] is 110%; in test [8], 95%; in [17], 74.4%; in [9], 106%; in test [10] it was 86.8%; in test [11], 80%. The growth in [12] is 74.9%; in test [13], 51.5%; in test [14], 97.9%; in [15], 98.9%.
In the case of `CCOC(=O)c1ccc2c(c1)[n+](=O)c(C(=O)c1ccc3ccccc3c1)c(C(F)(F)F)n2[O-]`, the growth was -66.8% (active) in [1]; 3.25% (active) in [2]; -98.5% (active) in test [3]; -100% (active) in test [5]; -82.9% (active) in test [6]; -99.6% (active) in [7]. The growth in [16] was -45.7% (active); in [8], -86.4% (active); in test [17], -91.1% (active); in test [9], -48.5% (active); in test [10], -78% (active); in test [11], -89.6% (active). For the same molecule, the growth in test [12] is -93.1% (active); in test [13] it was -100% (active); in test [14], -97.6% (active); in test [15] it was -92% (active).
In the case of `CN(C)CCCN1c2ccccc2CCc2ccccc21`, the growth was 99.4% in [1]; 97.4% in test [2]; 103% in test [3]; 68.7% in [4]; 94.1% in test [5]; 94.8% in [6]. The growth in test [7] is 116%; in test [8] it was 107%; in test [17], 91.8%; in test [9] it was 95.8%; in test [10], 102%; in test [11], 111%. Moreover, the growth in test [12] is 80.5%; in test [13], 96.6%; in test [14] it was 99.7%; in test [15] it was 103%.
Turning to `CCCCCCCCCCCC1=NC(C)(C)CN1C(C)C`, the growth in test [2] was 58.7%; in [3], 74.6%; in [4] it was 50.7%; in [5] it was 75.9%; in test [6], 32.5%; in test [7], 48.3%. Further, the growth in test [16] is 53.2%; in test [8], 47.3%; in test [17], 36.3%; in test [9], 77.9%; in [10] it was 11.2%; in test [11], 47.8%. In addition, the growth was 27.8% in [12], 21.5% in test [13], -58.5% (active) in test [14] and 25.3% in test [15].
Consider `Cc1ccncc1NC=O`, for which the growth in test [1] is 99.9%; in test [2], 104%; in test [3] it was 110%; in test [5], 110%; in test [6], 114%; in test [16] it was 109%. In addition, the growth was 107% in test [8]; 102% in test [17]; 132% in test [9]; 105% in test [10]; 99.2% in test [11]; 95.9% in test [12]. In addition, the growth in test [13] is 108%; in [14], 113%; in [15] it was 103%.
In the case of `CC(C)(C)c1ccc(C(=O)Nc2sc3cc(O)ccc3c2C(N)=O)cc1`, the growth in [1] was 5.05% (active); in [2], 81.2%; in test [3] it was 99.3%; in test [4], 72.1%; in test [5] it was 115%; in test [6], 57.9%. Moreover, the growth was 90.8% in test [7]; 71.7% in [8]; 61.5% in [17]; 85.4% in test [9]; 83.9% in test [10]; 53.6% in test [11]. Moreover, the growth in test [12] was 44%; in test [13] it was 74%; in [14], 88.2%; in [15] it was 34.6%.
As to `O=C(Nc1ccc(-n2ccc3c(NC(=O)c4ccccc4)nccc32)cc1)c1ccc(N2CCOCC2)c(C(F)(F)F)c1`, the growth in [2] was 23.6%; in [3] it was 56.8%; in test [4], 59.8%; in test [5], 30.3%; in test [6] it was 27.2%; in [7], 15.7%. Also, the growth in test [16] was 50%; in [8], 29%; in [17], 28.2%; in test [9], 28.5%; in [10], 33.6%; in test [11], 30.5%. Moreover, the growth in [12] was 23.2%; in test [13], 6.59% (active); in test [14], 40.8%; in test [15] it was 22.7%.
On to `COC(=O)c1ccc2c(c1)nc(-c1ccc(Cl)cc1)n2-c1cc(C(C)(C)C)[nH]n1`, for which the growth was 56.8% in test [1]; 83.1% in [2]; 121% in test [3]; 104% in test [5]; 54.2% in test [6]; 41.9% in test [7]. For the same molecule, the growth in [16] was 53.3%; in test [8], 14.2%; in [17], 76.9%; in [9], 43.9%; in [10], -12.3% (active); in test [11], 49.1%. Besides, the growth in [12] is 25.1%; in test [13], 28.5%; in [14] it was 68.1%; in test [15] it was 34.6%.
With `Nc1ncnc2c1N=C(c1ccc3c(c1)OCO3)CC(c1ccc(Cl)cc1)N2` (configuration not stated), the growth in test [1] was 18.4%; in [2], 89.8%; in test [3] it was 68.5%; in test [4] it was 77.7%; in [5], 78.9%; in test [6], 13%. The growth in test [7] is 103%; in [8], 60%; in test [17], 55.8%; in [9] it was 81.2%; in test [10] it was 78.7%; in test [11], 79.9%. The growth in test [12] was 56.6%; in [13] it was 87.3%; in test [15], 71.7%.
